The full data set covers some 7,900 targets. This sample favours those with a hit. About 0.6% of all pairs of compound and target were hits.
Tests used:
Assay in all cases: log2 fold change, soluble protein after heating vs DMSO (PISA); higher = thermal stabilisation; K562 cells, 10 uM, 30 min; active = over 0.2 and 3.5 SD of the protein, either way, in both replicates (recomputed)
[1] = compound: COC1=CC=C(C=C1)CN2C=CC3=C2C=C(C=C3)C(=O)NO
In short: (§1)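 Thermal stability values are relative to control samples and come from duplicates. They are expressed as log2 fold changes. For measurement, K562 cells (2×10^6 cells/mL) received 10 μM compound for 30 min, and aliquots were heated for 3 min over 48°C-58°C, pooled, and extracted at 4°C in PBS with 0.5% NP-40. Soluble protein, the supernatant after 21,000xg for 90 min, was quantified by TMTpro 16plex LC-MS/MS with equalised channel sums.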

[2] = compound: CO[C@H]1C[C@@H]2CC[C@@H](C)[C@@](O)(O2)C(=O)C(=O)N2CCCC[C@H]2C(=O)O[C@H]([C@H](C)C[C@@H]2CC[C@H](n3cnnn3)[C@H](OC)C2)CC(=O)[C@H](C)/C=C(\C)[C@@H](O)[C@@H](OC)C(=O)[C@H](C)C[C@H](C)/C=C/C=C/C=C/1C [zotarolimus]
In short: as §1

[3] = compound: COc1cc(C(=O)O)ccc1NC(=O)[C@@H]1N[C@@H](CC(C)(C)C)[C@](C#N)(c2ccc(Cl)cc2F)[C@H]1c1cccc(Cl)c1F [idasanutlin]
In short: as §1

[4] = compound: COc1cc2nc(-c3cc(F)ccc3O)nc(N[C@@H]3CNC[C@H]3C(C)(C)O)c2cc1OC
In short: as §1

[5] = compound: COc1cc2ncnc(Nc3ccc(F)c(Cl)c3)c2cc1OCCCN1CCOCC1 [gefitinib]
In short: as §1

[6] = compound: CS(=O)(=O)CCNCc1ccc(-c2ccc3ncnc(Nc4ccc(OCc5cccc(F)c5)c(Cl)c4)c3c2)o1 [lapatinib]
In short: as §1

[7] = compound: CS(=O)(=O)N1CCN(Cc2cc3nc(-c4cccc5[nH]ncc45)nc(N4CCOCC4)c3s2)CC1 [pictilisib]
In short: as §1

[8] = compound: C[C@@H](Oc1cc(-c2cnn(C3CCNCC3)c2)cnc1N)c1c(Cl)ccc(F)c1Cl [crizotinib]
In short: as §1

[9] = compound: C[C@H](C1=CC=C(C=C1)C(=O)NC2=C3C=CNC3=NC=C2)N
In short: as §1

[10] = compound: C[C@H](Nc1ncnc2nc[nH]c12)c1cc2cccc(Cl)c2c(=O)n1-c1ccccc1 [duvelisib]
In short: as §1

[11] = compound: Cc1cc(Nc2cc(CN3CCOCC3)c3nc(C)c(Cc4ccc(Cl)cc4F)n3n2)n[nH]1 [gandotinib]
In short: as §1

[12] = compound: Cc1cc(Nc2cc(N3CCN(C)CC3)nc(Sc3ccc(NC(=O)C4CC4)cc3)n2)n[nH]1 [tozasertib]
In short: as §1

[13] = compound: Cc1cc(SCc2sc(-c3ccc(C(F)(F)F)cc3)nc2C)ccc1OCC(=O)O
In short: as §1

[14] = compound: Cc1ccc(-n2nc(C(C)(C)C)cc2NC(=O)Nc2ccc(OCCN3CCOCC3)c3ccccc23)cc1 [doramapimod]
In short: as §1

[15] = compound: Cc1ccc(C(=O)N(CCCN)[C@@H](c2nc3cc(Cl)ccc3c(=O)n2Cc2ccccc2)C(C)C)cc1 [ispinesib]
In short: as §1

[16] = compound: CON(C)C(=O)N1N=C(c2cc(F)ccc2F)S[C@@]1(CCCN)c1ccccc1 [filanesib]
In short: as §1

[17] = compound: COc1cc(Nc2ncc3c(n2)-c2ccc(Cl)cc2C(c2c(F)cccc2OC)=NC3)ccc1C(=O)O [alisertib]
In short: as §1

[18] = compound: COc1cccc2cc(-c3nc([C@H]4CC[C@H](C(=O)O)CC4)n4ncnc(N)c34)[nH]c12
In short: as §1

[19] = compound: CS(=O)(=O)c1ccc(-c2cnc(N)c(C(=O)Nc3ccccc3)n2)cc1
In short: as §1

[20] = compound: C[C@@H]1COCCN1C2=NC(=NC(=C2)C3(CC3)S(=O)(=O)C)C4=C5C=CNC5=CC=C4
In short: as §1

Measured: log2 fold change

MAGEA8 (UniProt P43361)
active: [11] -0.472
inactive: [1] 0.061 | [2] 0.108 | [3] 0.002 | [4] 0.057 | [5] -0.069 | [6] -0.032 | [7] 0.145 | [8] -0.003 | [9] 0.134 | [10] -0.082 | [12] -0.007 | [13] -0.002 | [14] 0.037 | [15] -0.034

MED22 (UniProt Q15528)
inactive: [1] -0.03 | [16] -0.008 | [2] 0.047 | [3] -0.023 | [17] 0.019 | [5] 0.017 | [18] -0.171 | [19] 0.013 | [8] -0.082 | [20] 0.027 | [9] 0.027 | [10] 0.158 | [12] -0.036 | [13] 0.049 | [14] 0.027 | [15] -0.098

IL10RB (UniProt Q08334)
inactive: [1] -0.161 | [16] 0.299 | [3] -0.008 | [4] 0.048 | [5] 0.088 | [6] 0.011 | [7] 0.025 | [19] 0.004 | [8] 0.009 | [20] -0.031 | [10] 0.018 | [11] -0.238 | [12] -0.122 | [13] 0.089 | [14] -0.007

MAN2B2 (UniProt Q9Y2E5)
inactive: [1] -0.077 | [16] -0.027 | [3] -0.012 | [17] 0.022 | [4] -0.038 | [5] 0.044 | [18] 0.075 | [6] -0.026 | [19] 0.051 | [8] -0.014 | [20] 0.055 | [10] 0.094 | [12] -0.044 | [13] 0.004 | [14] 0.017 | [15] -0.147

MAP2K5 (UniProt Q13163)
inactive: [1] 0.206 | [2] 0.003 | [3] -0.117 | [8] -0.012 | [9] 0.072 | [10] -0.049 | [13] -0.171 | [14] 0.053 | [15] 0.123

KIF13A isoform 4 (UniProt Q9H1H9)
inactive: [16] -0.684 | [2] 0.03 | [3] -0.081 | [19] -0.363 | [9] -0.019

ING5 (UniProt Q8WYH8)
Chain of UniProt Q8WYH8 (Q8WYH8 whole entry, looked up): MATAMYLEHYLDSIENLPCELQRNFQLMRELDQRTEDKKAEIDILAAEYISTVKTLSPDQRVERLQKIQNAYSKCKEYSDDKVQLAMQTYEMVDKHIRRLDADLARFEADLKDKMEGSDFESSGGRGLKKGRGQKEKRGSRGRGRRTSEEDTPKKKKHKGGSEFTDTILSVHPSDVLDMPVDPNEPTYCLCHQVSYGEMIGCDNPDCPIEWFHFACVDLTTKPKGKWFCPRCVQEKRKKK
inactive: [1] 0.208 | [2] 0.014 | [17] 0.003 | [4] 0.127 | [18] 0.179 | [6] -0.128 | [8] -0.36 | [9] -0.018 | [12] -0.079 | [14] -0.019

LMBRD1 (UniProt Q9NUN5)
active: [16] -0.39 | [15] -0.61
inactive: [2] 0.049 | [3] 0.102 | [17] -0.022 | [4] -0.062 | [5] 0 | [18] 0.059 | [6] -0.026 | [7] -0.03 | [19] -0.003 | [20] 0.111 | [9] -0.14 | [10] -0.037 | [11] -0.137 | [12] -0.083 | [13] -0.031

LEPROT (UniProt O15243)
inactive: [2] -0.056 | [3] 0.31 | [17] -0.027 | [18] 0.041 | [7] -0.212 | [20] -0.149 | [9] 0.083 | [10] 0.045 | [11] 0.081 | [12] 0.003 | [13] -0.026

IKZF1 (UniProt R9R4D9)
inactive: [1] -0.167 | [2] -0.192 | [4] 0.084 | [6] 0.037 | [7] 0.059 | [8] 0.028 | [9] -0.078 | [10] 0.042 | [11] 0.244 | [12] -0.066 | [13] -0.12 | [14] 0.235

LSR isoform 3 (UniProt Q86X29)
inactive: [16] 0.188 | [2] 0.115 | [17] -0.011 | [4] 0.041 | [18] 0.033 | [6] 0.073 | [19] 0.052 | [9] -0.138 | [10] 0.179 | [12] -0.324 | [13] -0.118

MED29 (UniProt Q9NX70)
inactive: [3] 0.1 | [17] -0.571 | [5] 0.058 | [18] 0.115 | [6] -0.028 | [10] -0.025 | [13] 0.171
active: [4] -0.77

LAPTM4B (UniProt Q86VI4)
inactive: [16] 0.186 | [17] -0.027 | [18] 0.007 | [7] 0.017 | [19] 0.012 | [11] 0

KMT2C isoform 3 (UniProt Q8NEZ4)
Chain of UniProt Q8NEZ4 (Q8NEZ4 whole entry, looked up): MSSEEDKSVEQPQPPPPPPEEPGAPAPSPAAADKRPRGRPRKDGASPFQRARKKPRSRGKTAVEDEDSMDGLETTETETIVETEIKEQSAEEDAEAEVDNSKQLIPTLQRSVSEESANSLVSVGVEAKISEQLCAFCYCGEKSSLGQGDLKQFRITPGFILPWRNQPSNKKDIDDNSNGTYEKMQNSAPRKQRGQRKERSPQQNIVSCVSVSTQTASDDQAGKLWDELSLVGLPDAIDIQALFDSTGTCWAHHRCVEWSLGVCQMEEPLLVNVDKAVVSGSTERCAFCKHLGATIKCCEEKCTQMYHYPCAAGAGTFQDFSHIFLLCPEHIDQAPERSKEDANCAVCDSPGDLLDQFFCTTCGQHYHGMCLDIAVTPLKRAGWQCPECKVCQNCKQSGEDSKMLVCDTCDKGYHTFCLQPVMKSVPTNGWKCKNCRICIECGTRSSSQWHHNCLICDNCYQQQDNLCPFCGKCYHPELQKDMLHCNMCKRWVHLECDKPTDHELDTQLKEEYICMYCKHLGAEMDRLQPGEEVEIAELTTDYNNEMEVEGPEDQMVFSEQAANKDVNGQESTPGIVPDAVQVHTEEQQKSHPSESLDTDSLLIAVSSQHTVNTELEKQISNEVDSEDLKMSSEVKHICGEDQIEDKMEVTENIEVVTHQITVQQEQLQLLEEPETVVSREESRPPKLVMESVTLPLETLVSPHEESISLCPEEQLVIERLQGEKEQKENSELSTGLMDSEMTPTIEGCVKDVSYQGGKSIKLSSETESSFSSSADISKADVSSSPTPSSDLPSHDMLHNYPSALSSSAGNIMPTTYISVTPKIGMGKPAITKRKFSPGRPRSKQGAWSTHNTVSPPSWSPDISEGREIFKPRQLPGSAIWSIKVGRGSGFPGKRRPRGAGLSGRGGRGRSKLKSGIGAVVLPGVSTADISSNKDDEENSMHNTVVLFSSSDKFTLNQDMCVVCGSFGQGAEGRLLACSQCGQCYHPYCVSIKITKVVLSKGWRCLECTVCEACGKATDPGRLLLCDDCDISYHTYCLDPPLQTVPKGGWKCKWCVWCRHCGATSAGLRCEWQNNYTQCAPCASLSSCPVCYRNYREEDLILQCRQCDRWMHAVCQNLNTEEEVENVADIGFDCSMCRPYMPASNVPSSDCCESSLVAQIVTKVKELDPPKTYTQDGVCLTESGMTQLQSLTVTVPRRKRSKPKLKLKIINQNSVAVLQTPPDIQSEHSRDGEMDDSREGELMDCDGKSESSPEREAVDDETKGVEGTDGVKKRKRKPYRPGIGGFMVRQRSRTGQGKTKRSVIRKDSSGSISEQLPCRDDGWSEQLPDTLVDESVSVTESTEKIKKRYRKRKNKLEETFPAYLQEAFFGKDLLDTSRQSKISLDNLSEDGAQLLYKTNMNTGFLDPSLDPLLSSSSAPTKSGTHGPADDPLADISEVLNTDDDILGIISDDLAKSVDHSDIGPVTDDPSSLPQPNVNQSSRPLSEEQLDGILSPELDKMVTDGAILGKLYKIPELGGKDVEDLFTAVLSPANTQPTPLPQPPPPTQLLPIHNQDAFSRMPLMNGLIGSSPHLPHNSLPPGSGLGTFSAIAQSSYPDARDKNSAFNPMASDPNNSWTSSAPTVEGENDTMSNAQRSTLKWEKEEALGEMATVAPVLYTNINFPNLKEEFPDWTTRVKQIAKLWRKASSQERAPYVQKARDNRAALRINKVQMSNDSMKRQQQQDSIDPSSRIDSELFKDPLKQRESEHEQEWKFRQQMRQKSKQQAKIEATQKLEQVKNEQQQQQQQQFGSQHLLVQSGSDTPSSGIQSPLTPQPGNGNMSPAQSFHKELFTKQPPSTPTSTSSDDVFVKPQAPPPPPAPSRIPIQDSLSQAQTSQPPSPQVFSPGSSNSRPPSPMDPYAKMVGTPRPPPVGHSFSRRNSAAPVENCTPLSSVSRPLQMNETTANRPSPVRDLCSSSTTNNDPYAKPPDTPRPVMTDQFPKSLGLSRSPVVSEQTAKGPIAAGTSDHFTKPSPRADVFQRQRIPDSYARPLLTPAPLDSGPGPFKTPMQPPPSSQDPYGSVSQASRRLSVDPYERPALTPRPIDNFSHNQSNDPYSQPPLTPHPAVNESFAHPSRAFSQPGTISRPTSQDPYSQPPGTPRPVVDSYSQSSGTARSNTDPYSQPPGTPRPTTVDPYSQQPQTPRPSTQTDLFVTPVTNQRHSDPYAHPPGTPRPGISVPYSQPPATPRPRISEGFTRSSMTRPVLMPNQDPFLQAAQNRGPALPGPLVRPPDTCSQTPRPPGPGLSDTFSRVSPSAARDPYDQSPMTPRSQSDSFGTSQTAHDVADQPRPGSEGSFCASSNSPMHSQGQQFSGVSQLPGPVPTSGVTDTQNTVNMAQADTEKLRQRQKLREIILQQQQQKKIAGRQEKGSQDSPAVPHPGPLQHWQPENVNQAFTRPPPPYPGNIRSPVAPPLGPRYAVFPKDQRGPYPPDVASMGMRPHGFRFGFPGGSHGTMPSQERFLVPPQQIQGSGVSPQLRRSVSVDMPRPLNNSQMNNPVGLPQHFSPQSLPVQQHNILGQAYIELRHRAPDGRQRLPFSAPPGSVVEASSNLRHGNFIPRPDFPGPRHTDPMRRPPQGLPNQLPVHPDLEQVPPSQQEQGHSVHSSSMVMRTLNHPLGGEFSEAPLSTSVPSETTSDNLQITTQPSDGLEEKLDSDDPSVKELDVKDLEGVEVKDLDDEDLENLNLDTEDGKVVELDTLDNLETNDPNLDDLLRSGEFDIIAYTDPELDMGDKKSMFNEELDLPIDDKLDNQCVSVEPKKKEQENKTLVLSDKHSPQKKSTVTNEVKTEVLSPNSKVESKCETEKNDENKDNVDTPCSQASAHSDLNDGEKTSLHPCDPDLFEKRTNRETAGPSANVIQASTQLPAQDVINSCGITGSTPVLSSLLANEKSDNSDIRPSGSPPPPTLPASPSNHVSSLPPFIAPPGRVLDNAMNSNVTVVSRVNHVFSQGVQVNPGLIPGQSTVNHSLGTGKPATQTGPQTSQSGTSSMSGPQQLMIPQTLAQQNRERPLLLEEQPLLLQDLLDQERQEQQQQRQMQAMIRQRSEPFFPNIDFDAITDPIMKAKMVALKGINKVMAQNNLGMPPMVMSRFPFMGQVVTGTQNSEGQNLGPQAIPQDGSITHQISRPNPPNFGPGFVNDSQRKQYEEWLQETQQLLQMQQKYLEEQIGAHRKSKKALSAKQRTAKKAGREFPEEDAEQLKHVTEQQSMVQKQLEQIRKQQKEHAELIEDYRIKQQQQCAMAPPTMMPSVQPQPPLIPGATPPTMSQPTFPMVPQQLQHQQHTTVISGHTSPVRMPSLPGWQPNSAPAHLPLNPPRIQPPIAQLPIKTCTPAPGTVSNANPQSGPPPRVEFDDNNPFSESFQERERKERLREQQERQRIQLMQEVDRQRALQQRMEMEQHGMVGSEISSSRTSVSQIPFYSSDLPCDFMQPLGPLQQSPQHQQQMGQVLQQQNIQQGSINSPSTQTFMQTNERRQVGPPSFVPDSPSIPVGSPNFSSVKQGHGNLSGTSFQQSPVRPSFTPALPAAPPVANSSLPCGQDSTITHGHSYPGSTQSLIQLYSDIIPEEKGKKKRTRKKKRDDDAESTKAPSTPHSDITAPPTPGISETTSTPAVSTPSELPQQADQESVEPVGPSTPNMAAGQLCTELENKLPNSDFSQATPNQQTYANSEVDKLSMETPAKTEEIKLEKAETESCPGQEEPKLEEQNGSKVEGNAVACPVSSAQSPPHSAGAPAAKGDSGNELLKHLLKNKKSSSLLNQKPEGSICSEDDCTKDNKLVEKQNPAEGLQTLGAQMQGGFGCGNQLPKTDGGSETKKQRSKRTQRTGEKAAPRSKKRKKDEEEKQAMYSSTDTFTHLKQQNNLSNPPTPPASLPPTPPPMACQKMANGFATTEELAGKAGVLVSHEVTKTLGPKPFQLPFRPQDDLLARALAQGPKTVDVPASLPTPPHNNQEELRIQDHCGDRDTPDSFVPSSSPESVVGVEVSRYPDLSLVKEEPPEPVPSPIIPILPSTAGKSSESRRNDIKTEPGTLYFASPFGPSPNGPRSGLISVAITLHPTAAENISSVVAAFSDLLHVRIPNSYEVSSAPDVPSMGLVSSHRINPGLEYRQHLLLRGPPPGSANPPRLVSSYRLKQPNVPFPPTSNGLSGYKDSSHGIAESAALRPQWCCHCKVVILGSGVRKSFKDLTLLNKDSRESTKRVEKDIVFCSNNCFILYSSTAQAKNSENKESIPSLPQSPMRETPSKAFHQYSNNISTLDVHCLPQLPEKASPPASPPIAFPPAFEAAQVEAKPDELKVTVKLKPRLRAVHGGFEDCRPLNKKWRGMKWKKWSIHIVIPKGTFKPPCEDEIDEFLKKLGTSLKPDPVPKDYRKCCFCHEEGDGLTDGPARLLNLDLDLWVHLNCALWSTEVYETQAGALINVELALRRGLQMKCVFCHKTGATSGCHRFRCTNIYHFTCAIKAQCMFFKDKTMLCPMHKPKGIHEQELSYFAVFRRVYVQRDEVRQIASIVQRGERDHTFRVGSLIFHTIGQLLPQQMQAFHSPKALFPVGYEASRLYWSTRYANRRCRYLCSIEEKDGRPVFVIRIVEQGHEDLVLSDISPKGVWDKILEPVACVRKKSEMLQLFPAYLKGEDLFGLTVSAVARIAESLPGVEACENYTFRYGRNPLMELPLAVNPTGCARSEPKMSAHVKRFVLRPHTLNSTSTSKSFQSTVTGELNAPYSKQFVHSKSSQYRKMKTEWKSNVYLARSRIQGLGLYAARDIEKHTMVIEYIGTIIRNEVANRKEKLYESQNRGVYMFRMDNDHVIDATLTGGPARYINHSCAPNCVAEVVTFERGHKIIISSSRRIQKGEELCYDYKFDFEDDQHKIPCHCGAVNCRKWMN
inactive: [16] 0.029 | [2] -0.028 | [3] 0.012 | [17] -0.028 | [5] 0.058 | [18] -0.027 | [7] 0.229 | [19] 0.013 | [20] 0.021 | [9] 0.022 | [10] 0.134 | [11] -0.106 | [12] 0.063 | [13] -0.048 | [15] -0.235

IKZF1 isoform 2 (UniProt Q13422)
inactive: [16] -0.075 | [2] 0.1 | [17] 0.079 | [5] -0.044 | [18] -0.031 | [19] 0.081 | [9] 0.059 | [12] 0.055 | [15] -0.034

MAPK7 (UniProt Q13164)
inactive: [1] -0.066 | [3] 0.003 | [7] 0.108 | [20] 0.03 | [11] 0.304 | [14] 0.057
active: [8] 0.773

KMT5A (UniProt Q9NQR1)
active: [16] 0.976
inactive: [7] 0.368 | [19] 0.018 | [11] 0.038

MAP4K4 isoform 6 (UniProt O95819)
inactive: [16] -0.018 | [2] -0.162 | [5] -0.028 | [18] -0.179 | [19] -0.019 | [9] -0.305 | [10] -0.152 | [12] -0.132 | [13] -0.025

MAPK11 (UniProt Q15759)
inactive: [1] -0.126 | [7] 0.068 | [8] -0.115 | [11] -0.083 | [12] 0.268 | [15] -0.334

KIZ (UniProt Q2M2Z5)
inactive: [1] -0.008 | [2] 0.269 | [3] -0.019 | [4] -0.064 | [6] 0.066 | [7] -0.215 | [8] -0.032 | [9] -0.115 | [11] 0.063 | [14] 0.071 | [15] -0.047

ITM2C (UniProt Q9NQX7)
inactive: [16] -0.275 | [2] -0.047 | [3] -0.061 | [4] -0.12 | [5] -0.092 | [6] -0.045 | [7] -0.149 | [19] 0.117 | [20] 0.239 | [9] 0.137 | [10] -0.034 | [11] 0.083 | [13] 0.011 | [15] 0.051

KXD1 (UniProt Q9BQD3)
inactive: [2] 0.073 | [3] -0.021 | [17] -0.019 | [4] 0.042 | [6] -0.054 | [7] 0.063 | [20] 0.118 | [9] -0.009 | [10] 0.067 | [11] -0.156 | [12] -0.046 | [13] 0.012 | [15] -0.078
active: [18] 0.342

MAP4 isoform 5 (UniProt P27816)
inactive: [16] -0.039 | [3] -0.025 | [17] 0.143 | [4] -0.033 | [5] -0.005 | [18] -0.045 | [6] 0.036 | [19] 0.096 | [20] -0.159 | [15] -0.042

MFAP3 (UniProt P55082)
inactive: [16] -0.092 | [3] 0.192 | [19] -0.012 | [20] 0.045 | [10] 0.083 | [12] 0.009 | [13] 0.003

MCOLN3 (UniProt Q8TDD5)
inactive: [17] 0.058 | [4] 0.068 | [5] -0.04 | [18] -0.035 | [6] -0.02 | [7] 0.044 | [11] 0.022 | [12] -0.112 | [15] -0.255

IP6K1 (UniProt Q92551)
inactive: [16] 0.037 | [2] 0.151 | [3] -0.044 | [17] 0.042 | [18] 0.091 | [6] 0.128 | [7] 0.13 | [19] 0.129 | [20] -0.072 | [9] 0.295 | [10] 0.065 | [11] -0.145 | [12] -0.027 | [13] 0.23 | [15] -0.437
active: [4] 1.11

From the supplement of paper PMC10849652
